A short description of assay [1]: P-glycoprotein substrates identified in KB-8-5-11 adenocarcinoma cell line, qHTS therapeutic library screen (AID 1346987). Further: nearly all actives have a fitted effect of over 65% in size. Further: potency means the concentration at half of the fitted maximal effect. In outline:
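Compounds are pinned in dose-response onto KB-8-5-11 cells (500 cells/well, colchicine-free medium) and left 72 h at 37 degree C. CellTiter-Glo luminescence then yields AC50 values.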
On the technique in general: In qHTS, concentration-response curves come from the screen itself.

The target in assay [2] is Calcium and integrin-binding protein 1 (Homo sapiens) (UniProt Q99828). In words: Primary qHTS for Identification of Calcium Integrin Binding Protein 1 (CIB1) Competitor (AID 1508620).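 Further: GST tagged CIB1 binding a fluorescein labelled alphaIIb integrin peptide tracer; top concentration of the series differs between compounds; on the % scale 0 is the no-effect control and ±100 the full control effect.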 In outline:
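Fluorescence polarization competition: GST-tagged CIB1 (1 uM final) preincubated with compound 15 min at room temperature, then FITC-labelled alphaIIb peptide (100 nM final) added. After 15 min at room temperature, polarization read at Ex 480/Em 540.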

Assay [3] has as its target Glutathione peroxidase 1 (Homo sapiens) (UniProt P07203). In words: Primary qHTS Assay for Inhibitors of Recombinant Selenoprotein Glutathione Peroxidase 1 (GPX1) (AID 1845191). Further: nearly all actives have a fitted effect of over 65% in size. In outline:
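GR-coupled readout: NADPH consumption tracked by fluorescence, ex 340/em 450 nm, at t=0 and after 15 min at RT. Final mix 10 nM GPX1, 1 mM GSH, 0.5 mM CHP, 0.5 mM NADPH, 100 nM GR, 0.01% BSA, following 30 min enzyme–compound preincubation.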

A short description of assay [4]: qHTS to identify inhibitors of the type 1 interferon - major histocompatibility complex class I in skeletal muscle: primary screen against the NCATS Mechanism Interrogation Plate v5.0 (MIPE) Libary (AID 1347411). Further: nearly all actives have a fitted effect of over 65% in size. Further: potency means the concentration at half of the fitted maximal effect.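 On activity change, negative = inhibition: plate controls were vehicle for no effect and reference inhibitor for full effect.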 In outline: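 Luminescence from CRISPR HiBit-tagged endogenous HLA-B in human myoblasts reported MHC class I level after 24 h of IFN-beta (4 ng/ml) plus compound. Compounds ran as 11-point 1:3 series, top 46 uM final.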

A short description of assay [5]: Primary qHTS for inhibitors of nuclear receptor binding SET domain protein 2 (NSD2) in an isogenic RCH-ACV NSD2 p.E1099K mutant (9B) (AID 1645876). Further: nearly all actives have a fitted effect of over 70% in size. Further: potency means the concentration at half of the fitted maximal effect.
Assay [6] in a line: Primary qHTS for inhibitors of nuclear receptor binding SET domain protein 2 (NSD2) in an RCH-ACV wild type WT cells (2C) (AID 1645877). Further: nearly all actives have a fitted effect of over 70% in size. Further: potency means the concentration at half of the fitted maximal effect.
Assay [7] addresses Phospholipid hydroperoxide glutathione peroxidase GPX4 (Homo sapiens) (UniProt P36969). Description: Primary qHTS Assay for Inhibitors of Recombinant Selenoprotein Glutathione Peroxidase 4 (GPX4) (AID 1845192). Further: on the % scale 0 is the no-effect control and ±100 the full control effect; nearly all actives have a fitted effect of over 65% in size. Particulars: outcome: dose series up to 50 µM unless noted. In outline: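 Steps: GPX4 plus compound, 30 min RT; add GR/GSH/NADPH master mix; start with cumene hydroperoxide; read 340/450 nm fluorescence at 0 and 15 min. Finals were 200 nM GPX4, 1 mM GSH, 0.5 mM CHP, 0.5 mM NADPH, 100 nM GR.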

Assay [8] is described as follows: qHTS drug screen for cell cycle checkpoint inhibitors in PARPi-resistant BRCA-mutant ovarian cancer cell lines. (AID 1963452; calls by dose curve). Particulars: PEO1/OlaR viability, CellTiter-Glo luminescence, 96 h, stronger effect = lower value. In outline: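 PEO1, PEO4 and PEO1/OlaR ovarian cancer cells, 600 per well, exposed 96 h at 37C to a dilution series. Viability read by CellTiter-Glo luminescence, normalized to DMSO and empty wells; activity summarized as Z-AUC.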

A short description of assay [9]: P-glycoprotein substrates identified in KB-3-1 adenocarcinoma cell line, qHTS therapeutic library screen (AID 1346986). Further: on the % scale 0 is the no-effect control and ±100 the full control effect; nearly all actives have a fitted effect of over 60% in size. In outline: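 In 1536-well format, 500 cells/well received pinned compound titrations and were incubated 72 h, 5% CO2. Viability was read by CellTiter-Glo; cytotoxic if AC50 < 10 uM and efficacy >50%.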
Assay [10] in a line: qHTS assay to identify inhibitors of the type 1 interferon - major histocompatibility complex class I in skeletal muscle: Counter screen cell viability and HiBit confirmation (AID 1347412). Further: on the % scale 0 is the no-effect control and ±100 the full control effect; nearly all actives have a fitted effect of over 60% in size. Particulars: iHSKM muscle cells + IFN-b, HiBiT or CellTiter-Glo, 24 h, at 45.9 µM (top of the series). In outline: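 Luminescence read-out: Nano-Glo HiBiT lytic signal from C-terminally HiBiT-tagged HLA-B in CRISPR-edited human myoblasts, plus CellTiter Glo ATP as viability counter screen. IFN-beta 4.0 ng/ml; 24 hrs treatment at 37 C, 5% CO2.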

For assay [11], the system named is Zika virus NS2B-NS3 protease. In words: Primary screen GU AMC qHTS for Zika virus inhibitors (AID 1347154).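 Further: 0% = no-inhibitor control and -100% = no-enzyme control; nearly all actives have a fitted effect of over 70% in size.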 In outline: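 Unlinked Zika NS2B hydrophilic domain–NS3 protease complex at 25 nM in 10 mM Tris-HCl pH 8.0, 0.01% Tween 20, with an AMC peptide substrate. Fluorescence change (340/450 nm) over 15 min at room temperature, normalized to controls, fitted to 4-parameter Hill.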

Assay [12] has as its target Catechol O-methyltransferase (Homo sapiens) (UniProt P21964). In words: Confirmatory Screen for Target Class Profiling of Small Molecule Inhibitors of Methyltransferases (AID 1745852; calls by dose curve; further: potency means the concentration at half of the fitted maximal effect; on activity change, negative = inhibition: on the % scale 0 is the no-effect control and ±100 the full control effect). Particulars: MTase-Glo luminescence, SAH detection, recombinant enzyme; measured here: COMT max response; stronger effect = lower value.
Assay [13] concerns the target Guanidinoacetate N-methyltransferase (Homo sapiens) (UniProt Q14353). The description is as above. Particulars: activity change, negative = inhibition: at 57.3 µM (top of the series) unless noted.
The target of assay [14] is Nicotinamide N-methyltransferase (Homo sapiens) (UniProt P40261). Described as above. Particulars: MTase-Glo luminescence, SAH detection, recombinant enzyme; measured here: NNMT max response; stronger effect = lower value.
In assay [15] the target is Phenylethanolamine N-methyltransferase (Homo sapiens) (UniProt P11086). The assay is described as above. Particulars: MTase-Glo luminescence, SAH detection, recombinant enzyme; measured here: PNMT max response; stronger effect = lower value.
For assay [16], the target named is N-terminal Xaa-Pro-Lys N-methyltransferase 1 (Homo sapiens) (UniProt Q9BV86). In words: Confirmatory qHTS for Inhibitors of N-terminal methyltransferase 1 (NTMT1): MTaseGlo Assay (AID 1645874). In outline: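 Inhibition was derived from luminescence after SAH-to-ATP conversion, scaled between no-enzyme and DMSO wells, then fitted by 4-parameter Hill. Conditions: 125 nM NTMT1, 100 uM SAM, 1 uM SPKRIA, 30 min RT.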

The mark [17] stands for this setting: measured here: PEO1 parental Z-AUC.

Inconclusive results are not listed. Activity calls are given as the source filed them. Unless noted, the call rests on the fitted dose curve; in most records, active means well fitted curve in the direction sought with a large enough effect; inconclusive means small, poorly fitted or top-dose-only effect, or another doubt; inactive means no such curve, though single readings can be large; an effect the other way counts as inactive or inconclusive.

Sequence of Glutathione peroxidase 1 (Homo sapiens) (P07203 whole entry, looked up): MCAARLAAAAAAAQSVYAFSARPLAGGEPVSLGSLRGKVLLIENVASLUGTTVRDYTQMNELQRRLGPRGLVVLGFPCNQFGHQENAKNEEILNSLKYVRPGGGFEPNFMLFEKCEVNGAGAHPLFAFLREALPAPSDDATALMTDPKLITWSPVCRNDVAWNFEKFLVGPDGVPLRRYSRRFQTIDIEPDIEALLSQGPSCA
Sequence of Nicotinamide N-methyltransferase (Homo sapiens) (P40261 whole entry, looked up): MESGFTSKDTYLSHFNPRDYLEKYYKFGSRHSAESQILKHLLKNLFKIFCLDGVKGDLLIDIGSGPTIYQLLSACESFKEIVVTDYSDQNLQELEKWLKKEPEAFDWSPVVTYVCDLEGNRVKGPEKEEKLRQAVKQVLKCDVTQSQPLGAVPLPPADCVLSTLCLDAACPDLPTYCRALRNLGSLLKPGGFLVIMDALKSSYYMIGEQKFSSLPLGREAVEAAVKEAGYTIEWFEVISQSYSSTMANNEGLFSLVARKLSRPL
Sequence of Catechol O-methyltransferase (Homo sapiens) (P21964 whole entry, looked up): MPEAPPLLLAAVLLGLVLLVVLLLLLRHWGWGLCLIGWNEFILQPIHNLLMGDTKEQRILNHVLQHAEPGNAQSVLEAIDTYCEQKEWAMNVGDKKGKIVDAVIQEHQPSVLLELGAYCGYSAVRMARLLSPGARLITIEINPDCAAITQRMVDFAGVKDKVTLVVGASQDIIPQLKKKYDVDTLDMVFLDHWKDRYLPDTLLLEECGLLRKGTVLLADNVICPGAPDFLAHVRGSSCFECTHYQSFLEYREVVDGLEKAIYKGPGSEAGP
Sequence of Phenylethanolamine N-methyltransferase (Homo sapiens) (P11086 whole entry, looked up): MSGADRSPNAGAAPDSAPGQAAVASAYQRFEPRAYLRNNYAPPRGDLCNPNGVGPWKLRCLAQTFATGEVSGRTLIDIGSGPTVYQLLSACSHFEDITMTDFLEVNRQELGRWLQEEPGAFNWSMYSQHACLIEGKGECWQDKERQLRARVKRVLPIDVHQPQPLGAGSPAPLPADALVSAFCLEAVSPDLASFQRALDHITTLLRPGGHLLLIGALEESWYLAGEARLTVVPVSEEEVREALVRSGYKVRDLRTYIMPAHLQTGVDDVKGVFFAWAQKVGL
Sequence of Phospholipid hydroperoxide glutathione peroxidase GPX4 (Homo sapiens) (P36969 whole entry, looked up): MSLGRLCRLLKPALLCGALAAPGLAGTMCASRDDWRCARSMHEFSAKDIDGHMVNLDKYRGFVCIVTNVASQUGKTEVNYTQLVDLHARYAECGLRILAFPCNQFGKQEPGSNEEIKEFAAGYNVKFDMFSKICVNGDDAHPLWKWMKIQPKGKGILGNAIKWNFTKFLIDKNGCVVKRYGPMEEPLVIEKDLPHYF
Sequence of Calcium and integrin-binding protein 1 (Homo sapiens) (Q99828 whole entry, looked up): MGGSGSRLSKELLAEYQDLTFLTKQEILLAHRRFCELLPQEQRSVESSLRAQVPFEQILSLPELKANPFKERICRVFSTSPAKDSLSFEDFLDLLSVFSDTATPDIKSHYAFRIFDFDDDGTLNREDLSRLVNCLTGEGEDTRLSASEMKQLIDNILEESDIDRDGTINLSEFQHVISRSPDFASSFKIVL
Sequence of N-terminal Xaa-Pro-Lys N-methyltransferase 1 (Homo sapiens) (Q9BV86 whole entry, looked up): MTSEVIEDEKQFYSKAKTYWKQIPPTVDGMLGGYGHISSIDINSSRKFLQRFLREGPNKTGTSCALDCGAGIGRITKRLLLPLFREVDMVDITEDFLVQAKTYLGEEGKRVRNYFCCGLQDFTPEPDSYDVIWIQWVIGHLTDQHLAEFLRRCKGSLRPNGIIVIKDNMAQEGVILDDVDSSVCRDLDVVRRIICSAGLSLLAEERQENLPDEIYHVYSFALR

On to `O=C1CCCC2=C1C(c1ccncc1Br)N=C(Nc1nc3ccccc3o1)N2` (centres undefined), for which the Potency entry in assay [1] and in assay [3] was “inactive” each time. Moreover, the outcome in assay [2] was “inactive”.
`CNS(=O)(=O)c1ccc2c(c1)/C(=C/c1[nH]c3c(c1CCCN1CCN(C)CC1)CCCC3)C(=O)N2`: the Potency result in assay [1], in assay [5], in assay [3] and in assay [7] was “inactive” in each case. For the same compound, the results for the Potency in assay [4] and in assay [6] were 20.8 µM (active) and 16.6 µM (active), respectively. Besides, the Z-AUC in assay [8] is 0.43 (inactive); in assay [8] (setting [17]), 0.259; in assay [8] (measured here: PEO4 Z-AUC), -0.147.
For the compound `COc1ccc(CCNCc2ccc(OCc3ccc(Cl)nc3)c(OC)c2)cc1OC`, the Potency entry in assay [9] and in assay [3] was “inactive” throughout.
Regarding `Nc1ncnc(Nc2ccc(OCc3ccccc3)c(Cl)c2)c1/C=N/OCCN1CCOCC1`, the Potency in assay [1] is 16.4 µM (active); in [5], 16.6 µM (active). Further, the Potency entry in assay [3] and in assay [7] was “inactive” each time. Moreover, the figures for the activity change, negative = inhibition in [10] (HiBiT) and in assay [10] (Viability) were -8.78% (inactive) and 12.2% (inactive), respectively.
With `O=C1NC(=O)c2cc(Nc3ccc(F)cc3)c(Nc3ccc(F)cc3)cc21`, the Potency in assay [1] is 14.6 µM (active). Moreover, the Potency entry in assay [11] and in assay [3] was “inactive” in each case.
Regarding `COc1cc(/C=C\c2ccc(O)cc2)cc(OC)c1`, the Potency result in assay [1] is “inactive”. In assay [5], the Potency is 6.51 µM (active).
For the compound `COC(=O)c1ccc(=O)c2nc3/c(=C/O)c(O)cc(=O)c3[nH]c12`, the Potency result in assay [1] is “inactive”. For the same compound, the figures for the Potency in assay [5] and in [6] were 5.17 µM (active) and 13 µM (active), respectively. In addition, the activity in [12] was -24.9%; in [14], -20%; in [15], -28.7%. The activity change, negative = inhibition in assay [13] is -20.5%.
For `CC(C)n1nc(-c2ccc(NC(=O)Nc3cccc(C(F)(F)F)c3)cc2)c2c(N)ncnc21`, the figures for the Potency in [1], in [5] and in assay [6] were 4.11 µM (active), 0.366 µM (active) and 0.259 µM (active), respectively. Moreover, the values for the activity in assay [12], in assay [14] and in assay [15] were -1.63%, -74.3% and -1.08%, respectively. For the same compound, the activity change, negative = inhibition in assay [13] came out at 0%.
In the case of `Cc1ccc2cc(-c3c(C)ccc(C(=O)c4c(-c5ccccc5)n(C)n(-c5ccccc5)c4=O)c3N)ccc2n1`, the Potency in assay [1] is 16.4 µM (active). Besides, the Potency entry in [4] and in assay [3] was “inactive” throughout. Further, the results for the Z-AUC in [8], in assay [8] (setting [17]) and in assay [8] (measured here: PEO4 Z-AUC) were -0.557 (inactive), -0.233 and -0.0214, respectively.
Turning to `CN(C)c1ccc(Nc2c3ccc(NC(=O)CCN4CCCC4)cc3nc3cc(NC(=O)CCN4CCCC4)ccc23)cc1`, the Potency result in [1] and in assay [3] was “inactive” in each case. Besides, the Potency in assay [16] was 6.49 µM (active); in assay [13], 24.1 µM (active). Also, the activity in assay [12] is -13%; in assay [14] it was -39.2%; in assay [15], -14.2%.
With `O=Nc1c2[nH]c3ccccc3nc-2c2ccccc12`, the Potency result in [1] was “inactive”. Besides, in assay [5], the Potency was 13 µM (active).
Turning to `NC(=O)c1ncn(C2O[C@H](CO)[C@@H](O)[C@H]2O)c1N` (some centres undefined), the Potency entry in [1], in [5] and in [6] was “inactive” throughout.
For `CC(C)n1nc(Cc2cccc3ccccc23)c2c(N)ncnc21`, the Potency in assay [1] was 18.4 µM (active). Besides, the outcome in assay [2] was “inactive”. Further, the figures for the activity in assay [12], in assay [14] and in assay [15] were -11.5%, -28.9% and -57.3%, respectively. Besides, the activity change, negative = inhibition in assay [13] is -6.43%. Further, the Potency result in assay [3] was “inactive”.
On to `O=C(/C=C/c1cccnc1)c1ccncc1`, for which the Potency entry in assay [1] is “inactive”.
In the case of `CCOC(=O)c1c2c3c(cccc3[nH]c1=O)C(=O)c1ccccc1-2`, the Potency entry in assay [1], in assay [5], in [6] and in assay [3] was “inactive” in each case.

The record behind these values is PubChem BioAssay (NCATS).
